The values below come from PubChem BioAssay AID651949 (Broad Institute, 2012).

Results with a measured potency or affinity are listed apart. Activity calls are given as the source filed them.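 How the source made its calls: active means compounds lowering cell ATP signal whose fitted half-maximal concentration is at most twice the top tested dose; inconclusive means flat curve with 30 to 70% signal loss, or poor fit; inactive means the rest.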

This test can be described thus: HEK293T cell cytotoxicity, dose response, cytotoxicity control, CellTiter-Glo luminescence, dry powder, set 6 (AID 651949). The conditions noted are these: HEK293T viability, CellTiter-Glo ATP luminescence, 48 h; series mostly up to 26 µM. (Cellular ATP, detected with luciferase, serves as a proxy for viable cell number.)
In the case of `Cc1ccc(-c2nnc(SCc3ccccn3)o2)cc1`, the result was inactive. In the case of `Clc1ccc(-c2nnc(SCc3cn(-c4ccccc4)nn3)o2)cc1`, the molecule was called inactive. With `c1ccc(CSc2nnc(-c3ccncc3)o2)nc1`, the result was inactive. To `FC(F)(F)CNCCSc1nnc(-c2ccccc2)o1` belongs “inactive”. Consider `c1ccc(CSc2nnc(-c3ccc(-c4ccccc4)cc3)o2)cc1`, for which the outcome was inactive. In the case of `Fc1ccc(Cn2cc(CSc3nnc(-c4ccc(F)cc4)o3)nn2)cc1` it was “inactive”; in that of `Cc1cccc(CSc2nnc(-c3ccc(Cl)cc3)o2)n1`, “inactive”; in that of `Fc1cccc(CSc2nnc(-c3ccccc3)o2)c1`, “inactive”. In the case of `O=C(Cc1ccccc1)C(C(=O)c1nnc(-c2ccccc2)o1)c1ccccc1` (stereo unspecified) it was “inactive”; in that of `COc1ccc(-c2nnc(SCc3ccccc3)o2)cc1`, “inactive”; in that of `COCCOCCSc1nnc(-c2ccccc2)o1`, “inactive”. Take `CS(=O)(=O)c1ccccc1CSc1nnc(-c2ccccc2)o1`: the call was inactive. For the molecule `N#Cc1cccc(CSc2nnc(-c3ccccc3)o2)c1`, the outcome was inactive.

Regarding `FC(F)(F)Oc1ccc(-c2nnc(SCc3ccccc3)o2)cc1`, the result was inactive. Consider `c1ccc(Sc2nnc(-c3ccccc3)o2)cc1`, for which the molecule was called inactive. As for `O=S(=O)(Cc1ccccc1)c1nnc(-c2ccccc2)o1`, the molecule was classed as inactive. With `FC(F)(F)Oc1ccccc1CSc1nnc(-c2ccccc2)o1`, the result was inactive. To `Fc1cccc(-c2nnc(SCc3ccccc3)o2)c1` belongs “inactive”; to `Fc1ccc(CSc2nnc(-c3ccc(Cl)cc3)o2)cc1`, “inactive”. To `c1ccc(CCc2nnc(SCc3ccccc3)o2)cc1` belongs “inactive”. Consider `N#Cc1ccc(CSc2nnc(-c3ccccc3)o2)cc1`, for which the molecule was called inactive.
